Bioassay records as filed in PubChem.
D1 agonist: Allosteric Agonists of the Human D1 Dopamine Receptor: qHTS; HEK293 T-REx D1 cells, calcium flux, agonist mode; AID 504660, 2011; activation, % at 2 µM; 360,000 compounds, 1% hits; in the data active = activation above about 30%; note: 0% is about no effect
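Agonism was scored from calcium flux recorded over 180 s (1 read/s) after pintool compound addition, following a 10-cycle baseline. Cells were inducible force-coupled HEK293 TREx D1, plated overnight at 30 C and loaded with no-wash calcium dye.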
D1 antagonist: Antagonist of Human D 1 Dopamine Receptor: qHTS. HEK293 TREx D1 cells, calcium flux, dopamine EC80; stronger effect = lower value. activity change, negative = inhibition, % at 10 µM. 360,000 compounds, 3.2% hits. AID 504652, 2011; in the data active = activity change below about -30%; note: % is set by controls: 0 for no effect and ±100 for the full control effect
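After overnight tetracycline induction at 30 C, force-coupled D1 HEK293 cells took up a no-wash calcium dye at room temperature. Compounds were added and monitored 180 s, and the response to EC80 dopamine was then recorded.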
D1 potentiator: Potentiators of Human D1 Dopamine Receptor: qHTS; HEK293 TREx D1 cells, calcium flux, dopamine EC20 potentiation; potentiation, % at 10 µM; 360,000 compounds, 0.036% hits; in the data active = potentiation above about 30%; note: 0% is about no effect
D3 ag: qHTS of D3 Dopamine Receptor Agonist: qHTS; D(3) dopamine receptor (Homo sapiens), P35462; D3R DiscoveRx beta-arrestin cells, luminescence, 90 min; max activation, %; 410,000 compounds, 0.58% hits; AID 652048, 2013; in the data active = max activation above about 30%; note: 0% is about no effect
Target sequence (P35462 whole entry, looked up): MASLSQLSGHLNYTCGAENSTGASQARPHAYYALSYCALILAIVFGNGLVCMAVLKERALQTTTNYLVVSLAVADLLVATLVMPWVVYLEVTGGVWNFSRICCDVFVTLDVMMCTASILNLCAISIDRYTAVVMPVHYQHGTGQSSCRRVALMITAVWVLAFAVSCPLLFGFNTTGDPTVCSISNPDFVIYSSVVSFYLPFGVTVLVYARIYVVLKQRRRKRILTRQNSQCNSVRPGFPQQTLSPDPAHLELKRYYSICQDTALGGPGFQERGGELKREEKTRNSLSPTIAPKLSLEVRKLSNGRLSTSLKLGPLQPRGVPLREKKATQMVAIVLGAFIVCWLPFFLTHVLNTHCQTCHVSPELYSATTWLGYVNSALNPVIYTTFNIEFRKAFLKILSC
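Cells at 1500/well, incubated overnight, then treated with pinned compounds (dopamine as control) for 90 min at 37 degrees C. DiscoveRx reagent added for 30 - 60 minutes at room temperature; luminescence read.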
DRD3 antagonist: qHTS of D3 Dopamine Receptor Antagonist: qHTS; D(3) dopamine receptor (Homo sapiens), P35462; D3R cells, DiscoveRx beta-arrestin luminescence, antagonist mode; stronger effect = lower value; max response, negative = inhibition, %; 360,000 compounds, 2.5% hits; AID 652054, 2013; in the data active = max response below about -50%; inconclusive = no clear call, values can overlap the other calls; note: % is set by controls: 0 for no effect and ±100 for the full control effect
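Cells expressing the human receptor were seeded at 1500 cells/well, incubated overnight at 37 degrees C in 5% CO2, then exposed to library compounds with dopamine controls for 90 minutes at 37 degrees C before luminescent detection.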
Numbers without * were called inactive; ? = inconclusive; . = not tested or not shown. Sampled rows, rich in hits. Any-hit rate of the full collection: about 6%.

SMILES	D1 agonist	D1 antagonist	D1 potentiator	D3 ag	DRD3 antagonist
COc1ccc(NC(=O)CSc2ncc3c(n2)-c2ccccc2N(C)S3(=O)=O)cc1Cl	2	9	5	6	.
COc1ccccc1-c1nnc2sc(COc3ccc(Cl)cc3)nn12	0	-2	-5	1	-52*
O=C(CCN1CCC(c2ccc(Cl)s2)=N1)c1ccc(Cl)s1	40*	7	-3	5	-3
CCOC(=O)[C@H]1[C@H]2COc3ccc(Br)cc3[C@@H]2N2C(=O)c3cc(OC)c(OC)cc3NC(=O)[C@@]12C	1	-1	6	5	6
COc1cccc(-n2ccnc2SCC(=O)Nc2ccccc2F)c1	3	-37*	-5	-4	-12
COc1ccc(Cl)cc1NC(=O)c1sc(-n2nc(C)c(Cc3ccccc3)c2C)nc1C	0	-22	1	1	.
O=[N+]([O-])c1ccc(C(O)C23CN4CN(CN(C4)C2)C3)cc1 (stereo not drawn)	6	-2	1	5	-69*
COC(=O)C[C@H]1c2cc(C(F)(F)F)ccc2S(=O)(=O)N1Cc1ccc(OC)cc1	.	.	.	48*	8
CC1CCN(S(=O)(=O)c2ccc3ccccc3c2)CC1	2	-9	-7	6	-9
COc1ccc(C(CNC(=O)c2ccc(Cl)c(S(=O)(=O)N3CCCC3)c2)N2CCCC2)cc1 (stereo not drawn)	6	5	11	-18	-77*
CN(CC(=O)Nc1ccccc1Cl)C(=O)Cn1nnc(-c2ccc(F)cc2)n1	1	-47*	-3	-24	0
CN(CC(=O)Nc1ccc(Cl)cc1)C(=O)c1ccc(S(=O)(=O)Nc2ccccc2)cc1	6	-16	-3	-12	-6
Cc1ccc(C(C)C)c(OCCN2CCc3ccccc3C2)c1	1	13	-3	-34	-67*
CC(C)C[C@H](NC(=O)[C@H](CCc1ccccc1)NC(=O)CN1CCOCC1)C(=O)N[C@@H](Cc1ccccc1)C(=O)N[C@@H](CC(C)C)C(=O)[C@@]1(C)CO1	.	.	.	7	.
O=[N+]([O-])c1ccc(O)c(/C=N/n2c(-c3ccccc3)n[nH]c2=S)c1	1	-24	-10	-5	?
O=C(O)Cc1ccc(NC(=O)c2ccc3c(c2)C(=O)N(CC2CCCO2)C3=O)cc1 (stereo not drawn)	2	-39*	-12	-11	-21
C=C(C)CN1C(=O)c2ccccc2C1=O	-2	.	-3	2	10
Cc1cccc(C)c1OCC(=O)N=Nc1c(O)[nH]c2ccc(Br)cc12	1	15	-4	-1	37
O=C(Nc1cccnc1)C1CCN(S(=O)(=O)c2cccs2)CC1	1	-32*	-6	-1	1
O=C(COc1ccccc1Cl)Nc1ccc(N2CCN(C(=O)c3ccccc3)CC2)cc1	2	-52*	3	25	65
CC1(Cc2ccccc2Cl)C(=O)Nc2c(Cl)cccc21 (stereo not drawn)	.	.	.	-15	0
O=C1CCc2cc(S(=O)(=O)NCc3ccccc3)cc3c2N1CC3	2	1	-4	2	6
COc1ccc(CN2C3CCCC2CC(NC(=O)/C=C/c2ccccc2)C3)cc1 (stereo not drawn)	77*	-51*	-4	-21	-111*
CN1CCS/C1=C/C=C1\SC(=S)N(CC(=O)O)C1=O	42*	9	-4	-14	-30
CCC(=O)Oc1ccc2c(c1)CC[C@@H]1[C@@H]2CC[C@]2(C)[C@@H](OC(=O)CC)CC[C@@H]12	.	.	.	6	.
CSc1nsc(/C=C/Nc2ccc(F)cc2)c1C#N	4	11	-4	3	-2
CCc1ccccc1NC(=O)Cn1c(=O)n(Cc2ccccc2)c(=O)c2c(C)c(C(=O)N(C)C)sc21	4	3	-1	9	.
COC(=O)CNC(=O)c1cccc(F)c1	1	13	-5	-5	7
Cc1ccc(C)c(NC(=O)Cn2nc(C)c3nn(-c4ccc(Cl)cc4)c(C)c3c2=O)c1	1	-6	-3	10	.
Cn1c(=O)oc2cc(S(=O)(=O)NCc3ccccc3)ccc21	6	11	9	0	11
